# In the supplement of paper PMC3616981:
# Compound: CC(C)c1cccc(C(C)C)c1N1C(=O)c2ccc(O)cc2C1=O
# Experiment: reporter fold induction vs vehicle; higher = higher reporter activity
# Description: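 Attagene multiplexed transcription-factor reporter assay (48 cis response elements and 25 trans nuclear-receptor constructs) treated with 5HPP-33 at 8 concentrations (0.091–200 µM). The response is fold induction of reporter activity relative to vehicle control. Cell line and time not stated in the paper; tested in ToxCast Phase II for this study.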
target,measurement,setting,value
PPRE_CIS,reporter fold induction,0.091 µM,1.02
same,reporter fold induction,0.274 µM,0.905
same,reporter fold induction,0.823 µM,1.09
same,reporter fold induction,2.469 µM,0.944
same,reporter fold induction,7.407 µM,1.08
same,reporter fold induction,22.22 µM,1.21
same,reporter fold induction,66.67 µM,2.59
same,reporter fold induction,200 µM,1.68
GLI_CIS,reporter fold induction,0.091 µM,1.04
same,reporter fold induction,0.274 µM,0.925
same,reporter fold induction,0.823 µM,1
same,reporter fold induction,2.469 µM,1.04
same,reporter fold induction,7.407 µM,0.914
same,reporter fold induction,22.22 µM,0.833
same,reporter fold induction,66.67 µM,1.19
same,reporter fold induction,200 µM,2.1
PBREM_CIS,reporter fold induction,0.091 µM,1.05
same,reporter fold induction,0.274 µM,1.04
same,reporter fold induction,0.823 µM,0.916
same,reporter fold induction,2.469 µM,0.965
same,reporter fold induction,7.407 µM,1.24
same,reporter fold induction,22.22 µM,1.15
same,reporter fold induction,66.67 µM,1.19
same,reporter fold induction,200 µM,1.16
GAL4_TRANS,reporter fold induction,0.091 µM,1.03
same,reporter fold induction,0.274 µM,0.907
same,reporter fold induction,0.823 µM,0.951
same,reporter fold induction,2.469 µM,0.908
same,reporter fold induction,7.407 µM,0.842
same,reporter fold induction,22.22 µM,0.905
same,reporter fold induction,66.67 µM,0.61
same,reporter fold induction,200 µM,0.53
p53_CIS,reporter fold induction,0.091 µM,1.06
same,reporter fold induction,0.274 µM,1.04
same,reporter fold induction,0.823 µM,1.03
same,reporter fold induction,2.469 µM,0.969
same,reporter fold induction,7.407 µM,0.996
same,reporter fold induction,22.22 µM,0.831
same,reporter fold induction,66.67 µM,1.19
same,reporter fold induction,200 µM,0.456
